Assay results from PubChem BioAssay (NCI).
This is part of a sample that, as a whole, favours compounds with a hit. Of some 79,000 tested, about 15% had one in any assay. Active and inactive are the calls of the source. No stated cut-off is given here; in the data, active means growth inhibition above about 70%; inactive means the rest.

Experiments:
[1] = NCI Yeast Anticancer Drug Screen. Data for the rad52 strain (AID 147);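 further: 0% = growth of vehicle-treated control cultures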; conditions: S. cerevisiae rad52 mutant growth inhibition, hits give high values
Outline: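 Growth of repair-deficient yeast cells was compared between compound-treated and vehicle-treated cultures to give percent inhibition.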

[2] = NCI Yeast Anticancer Drug Screen. Data for the wt1 strain (AID 149);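 further: 0% = growth of vehicle-treated wt1 cultures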; conditions: S. cerevisiae wt1 strain (SPY 50644) growth inhibition, hits give high values
Outline: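 Yeast wt1 strain exposed to compounds; growth inhibition measured relative to vehicle-treated controls.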

[3] = NCI Yeast Anticancer Drug Screen. Data for the rad50EPP+ strain (AID 151);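 further: 0% = growth of vehicle-treated control cultures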; conditions: S. cerevisiae rad50 mutant strain, hits give high values
Outline: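 Measured: growth inhibition of rad50EPP+ yeast. Reference: vehicle-treated controls. Screen uses strains with defined genetic alterations in DNA damage repair or cell cycle control.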

[4] = NCI Yeast Anticancer Drug Screen. Data for the rad50 strain (AID 155);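 further: 0% = growth of vehicle-only cultures of the same strain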; conditions: S. cerevisiae rad50 strain growth inhibition, hits give high values
Outline: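 Yeast carrying a defined DNA repair defect were exposed to test compounds, and growth was compared with vehicle-treated controls to give percent inhibition.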

[5] = NCI Yeast Anticancer Drug Screen. Data for the mec2-1 strain (AID 157); conditions: S. cerevisiae mec2-1 strain, hits give high values
Outline: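 Compounds were applied to mec2-1 yeast cells. Their growth was then compared with that of vehicle-treated cultures to give growth inhibition.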

[6] = NCI Yeast Anticancer Drug Screen. Data for the rad14 strain (AID 159);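 further: 0% = growth of vehicle-treated control cultures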; conditions: S. cerevisiae rad14 strain growth inhibition, hits give high values
Outline: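 Yeast cells carrying a defined DNA-repair defect were exposed to compounds, and growth inhibition was calculated relative to vehicle-treated control cultures.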

[7] = NCI Yeast Anticancer Drug Screen. Data for the sgs1 mgt1 strain (AID 161);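 further: 0% = growth of cultures given vehicle only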; conditions: S. cerevisiae sgs1 mgt1 strain, hits give high values
Outline: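 Yeast cells carrying a defined DNA-repair defect were exposed to test compounds. Growth inhibition was measured relative to vehicle-treated controls.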

[8] = NCI Yeast Anticancer Drug Screen. Data for the bub3 strain (AID 167); conditions: S. cerevisiae bub3 mutant strain, hits give high values
Outline: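 Compounds were applied to a genetically altered yeast strain carrying a cell-cycle control defect. Growth inhibition was scored against vehicle-treated controls.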

[9] = NCI Yeast Anticancer Drug Screen. Data for the wt2 strain (AID 169);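 further: 0% = growth of vehicle-treated yeast cultures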; conditions: S. cerevisiae wt2 strain growth inhibition, hits give high values
Outline: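 Growth of compound-treated yeast is measured and expressed as inhibition relative to vehicle-only controls.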

[10] = NCI Yeast Anticancer Drug Screen. Data for the mlh1 strain (AID 171);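 further: 0% = growth of vehicle-treated control cultures of the same strain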; conditions: S. cerevisiae mlh1 strain growth inhibition, hits give high values
Outline: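 Test agents were incubated with yeast bearing a defined DNA damage repair or cell cycle control alteration; values are growth inhibition normalised to vehicle-treated cultures.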

[11] = NCI Yeast Anticancer Drug Screen. Data for the sgs1 strain (AID 173);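 further: 0% = growth of vehicle-only control cultures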; conditions: S. cerevisiae sgs1 mutant, hits give high values
Outline: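 Strain with an altered DNA repair or cell cycle pathway exposed to compound. Growth then measured. Value = inhibition versus vehicle control.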

[12] = NCI Yeast Anticancer Drug Screen. Data for the mlh1 rad18 strain (AID 175); conditions: S. cerevisiae mlh1 rad18 strain growth inhibition, hits give high values
Outline: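 A repair-deficient yeast strain is exposed to test compound, and growth is scored relative to vehicle-treated controls.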

[13] = NCI Yeast Anticancer Drug Screen. Data for the rad18 strain (AID 177); conditions: S. cerevisiae rad18 mutant growth inhibition, hits give high values
Outline: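 DNA-repair-defective yeast; compound treatment; growth inhibition scored against vehicle.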

[14] = NCI Yeast Anticancer Drug Screen. Data for the CLN2oe strain (AID 163);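 further: 0% = growth of vehicle-only control cultures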; conditions: S. cerevisiae CLN2oe strain, hits give high values
Outline: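 Cells of an engineered yeast line with disturbed cell-cycle regulation are treated with compound. Inhibition of growth is then calculated relative to the vehicle-treated reference.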

[15] = NCI Yeast Anticancer Drug Screen. Data for the cln2 rad14 strain (AID 165);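 further: 0% = growth equal to vehicle treated cultures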; conditions: S. cerevisiae cln2 rad14 strain, hits give high values
Outline: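 Strain: cln2 rad14 yeast, altered in cell cycle control and DNA damage repair. Read-out: growth inhibition vs vehicle.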

[16] = at 5.0 µM (retest, dose inferred, filed as 0.5)
[17] = at 50.0 µM (retest, dose inferred, filed as 5.0)

Measured: growth inhibition

Cc1cccc(/C=N/NC(=S)N2CCCC2)n1
inactive: [1]; at 1.2 µM -25% | [1]; at 3.7 µM -26% | [1]; at 11.0 µM 27% | [2]; at 1.2 µM -4% | [2]; at 3.7 µM 1% | [2]; at 11.0 µM 12% | [3]; at 1.2 µM -21% | [3]; at 3.7 µM -21% | [3]; at 11.0 µM -24% | [3]; at 33.0 µM -27% | [3]; at 100.0 µM 38% | [4]; at 1.2 µM -10% | [4]; at 3.7 µM -14% | [4]; [16] 26% | [4]; at 11.0 µM 35% | [5]; at 1.2 µM -24% | [5]; at 3.7 µM -21% | [5]; [16] 36% | [6]; at 1.2 µM 2% | [6]; at 3.7 µM 6% | [7]; [16] 25% | [7]; [17] 47% | [8]; at 1.2 µM -13% | [8]; at 3.7 µM -8% | [8]; [16] 40% | [8]; at 11.0 µM 32% | [9]; at 1.2 µM -6% | [9]; at 3.7 µM -8% | [9]; at 11.0 µM 10% | [10]; at 1.2 µM -8% | [10]; at 3.7 µM -8% | [10]; at 11.0 µM 48% | [11]; at 1.2 µM -19% | [11]; at 3.7 µM -21% | [11]; at 11.0 µM 17% | [12]; [16] 14% | [13]; at 1.2 µM -17% | [13]; at 3.7 µM -14% | [13]; at 11.0 µM 12%
active: [1]; at 33.0 µM 94% | [1]; at 100.0 µM 96% | [2]; at 33.0 µM 94% | [2]; at 100.0 µM 96% | [4]; at 33.0 µM 95% | [4]; [17] 94% | [4]; at 50.0 µM 86.3% | [4]; at 100.0 µM 95% | [5]; at 11.0 µM 73% | [5]; at 33.0 µM 94% | [5]; [17] 95% | [5]; at 50.0 µM 89.8% | [5]; at 100.0 µM 97% | [6]; at 11.0 µM 74% | [6]; at 33.0 µM 96% | [6]; at 100.0 µM 98% | [7]; at 50.0 µM 88.2% | [8]; at 33.0 µM 95% | [8]; [17] 96% | [8]; at 50.0 µM 88.5% | [8]; at 100.0 µM 96% | [9]; at 33.0 µM 93% | [9]; at 100.0 µM 96% | [10]; at 33.0 µM 95% | [10]; at 100.0 µM 97% | [11]; at 33.0 µM 95% | [11]; at 100.0 µM 96% | [12]; [17] 95% | [12]; at 50.0 µM 86% | [13]; at 33.0 µM 95% | [13]; at 100.0 µM 96%

Cc1cccc(C(C)(C)C)c1NC(=O)C(C#N)C1=C(Cl)C(=O)c2ccccc2C1=O (stereo not drawn)
active: [1]; at 33.0 µM 97% | [1]; at 100.0 µM 98% | [2]; at 33.0 µM 98% | [2]; at 100.0 µM 98% | [3]; at 11.0 µM 99% | [3]; at 33.0 µM 99% | [3]; at 100.0 µM 98% | [4]; at 11.0 µM 70% | [4]; at 33.0 µM 98% | [4]; [17] 97% | [4]; at 50.0 µM 91% | [4]; at 100.0 µM 96% | [5]; at 11.0 µM 95% | [5]; at 33.0 µM 95% | [5]; [17] 98% | [5]; at 50.0 µM 90.5% | [5]; at 100.0 µM 97% | [6]; at 11.0 µM 76% | [6]; at 33.0 µM 98% | [6]; at 100.0 µM 97% | [7]; [17] 98% | [7]; at 50.0 µM 89.5% | [14]; at 33.0 µM 98% | [14]; at 100.0 µM 98% | [15]; [17] 97% | [15]; at 50.0 µM 88.7% | [8]; at 11.0 µM 76% | [8]; at 33.0 µM 98% | [8]; [17] 98% | [8]; at 50.0 µM 92.3% | [8]; at 100.0 µM 96% | [9]; at 11.0 µM 74% | [9]; at 33.0 µM 97% | [9]; at 100.0 µM 94% | [10]; at 33.0 µM 99% | [10]; at 100.0 µM 98% | [11]; at 33.0 µM 98% | [11]; at 100.0 µM 97% | [12]; [17] 97% | [12]; at 50.0 µM 89.5%
inactive: [1]; at 1.2 µM 6% | [1]; at 3.7 µM 36% | [1]; at 11.0 µM 52% | [2]; at 1.2 µM -10% | [2]; at 3.7 µM 10% | [2]; at 11.0 µM 21% | [3]; at 1.2 µM 14% | [3]; at 3.7 µM 67% | [4]; at 1.2 µM 4% | [4]; at 3.7 µM 24% | [4]; [16] -1% | [5]; at 1.2 µM 14% | [5]; at 3.7 µM 46% | [5]; [16] -4% | [6]; at 1.2 µM 4% | [6]; at 3.7 µM 16% | [7]; [16] 46% | [14]; at 1.2 µM 4% | [14]; at 3.7 µM 30% | [14]; at 11.0 µM 58% | [15]; [16] 19% | [8]; at 1.2 µM 14% | [8]; at 3.7 µM 11% | [8]; [16] 39% | [9]; at 1.2 µM -21% | [9]; at 3.7 µM 6% | [10]; at 1.2 µM 17% | [10]; at 3.7 µM 22% | [10]; at 11.0 µM 56% | [11]; at 1.2 µM -2% | [11]; at 3.7 µM 9% | [11]; at 11.0 µM 45% | [12]; [16] 11%
